# From PubChem
# FBPA coupling cs – qHTS Assay for Inhibitors of Fructose-1,6-bisphosphate Aldolase from Giardia Lamblia: Coupling assay counterscreen | coupling enzyme system counterscreen, AmpLite Red fluorescence | activity change, negative = inhibition, % at 58.2 µM, hits read low | 0.67% of 290,000 active; in the data active means activity change below about -30%
#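 Compounds tested against the coupling enzymes alone at 57.5 uM final; readout was AmpLite Red fluorescence (525/598 nm) after 20 min at RT.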
# Tau fluor counter – Counterscreen qHTS for Inhibitors of Tau Fibril Formation, Fluorescence Polarization | tau K18 P301L Alexa594 fluorescence, heparin fibrillization | Potency, µM (doses to about 57.7 µM), for the others: at the highest dose activity change, negative = decrease | 0.93% of 280,000 active | AID 1463, 2008; further: potency means the concentration at half of the fitted maximal effect; nearly all actives have a fitted effect of over 55% in size
#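 Human K18 P301L tau (15 uM unlabeled plus 0.24 uM Alexa 594-labeled, final) in 100 mM sodium acetate pH 7 was mixed with compound and 20 uM heparin and incubated 6 hr at 37 C.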
# Sfp PPTase inh – qHTS Assay for Inhibitors of Bacillus subtilis Sfp phosphopantetheinyl transferase (PPTase); 4'-phosphopantetheinyl transferase ffp (Bacillus subtilis), Q9F4F7; Potency, µM, for the others: largest response in the series, negative = inhibition, most hits filed as inhibitors; Biochemical Sfp PPTase activity, qHTS; 3.5% of 310,000 active; AID 1490, 2009;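 further: the enzyme is Sfp with the accession as filed and its product quenches rhodamine fluorescence; potency means the concentration at half of the fitted maximal effect; 0% = enzyme reaction without inhibitor and -100% = no enzyme wells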
#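 Sfp 15 nM + cpd, 15 min RT; start w/ rhodamine-CoA 5 uM, BHQ-2-YbbR 12.5 uM (final); 50 mM Hepes pH 7.6, 10 mM MgCl2, 0.01% NP-40, 0.01% BSA; read 525/598 nm at 0 and 30 min.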
# G9a block – qHTS Assay for Inhibitors of Histone Lysine Methyltransferase G9a | Histone-lysine N-methyltransferase EHMT2 (Homo sapiens), Q96KQ7 | G9a H3K9 monomethylation, AlphaScreen, 2 h | Potency, µM (titrated, usually from 102 µM), without a hit: at the highest dose activity, negative = inhibition, hits mostly inhibitors | 8.8% of 350,000 active; further: potency means the concentration at half of the fitted maximal effect; nearly all actives have a fitted effect of over 75% in size
# Target sequence (Q96KQ7 913-1193 limits assumed): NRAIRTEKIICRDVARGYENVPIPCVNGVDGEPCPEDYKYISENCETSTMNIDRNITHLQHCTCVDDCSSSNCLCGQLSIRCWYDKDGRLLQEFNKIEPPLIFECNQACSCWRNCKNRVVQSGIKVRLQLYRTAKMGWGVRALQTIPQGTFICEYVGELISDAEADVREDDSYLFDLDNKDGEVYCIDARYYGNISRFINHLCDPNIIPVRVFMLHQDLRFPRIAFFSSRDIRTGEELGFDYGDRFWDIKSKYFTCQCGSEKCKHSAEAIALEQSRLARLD
#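 Using a bead-based AlphaScreen, monomethylated H3K9 product from 2 h room-temperature reactions (G9a 20 nM, peptide 500 nM, SAM 20 uM) was detected with 0.5 ug/mL rabbit anti-H3K9me1 antibody.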
# Tau FP inhib – qHTS for Inhibitors of Tau Fibril Formation, Fluorescence Polarization | Microtubule-associated protein tau (Homo sapiens), P10636 | K18 P301L tau heparin fibrillization, Alexa594 FP, 6 h | Potency, µM (top dose mostly 57.7 µM), for inactives: at the top dose activity, negative = inhibition, actives largely listed as inhibitors | 0.39% of 280,000 active | AID 1468, 2008; further: potency means the concentration at half of the fitted maximal effect; nearly all actives have a fitted effect of over 55% in size
# Target sequence (P10636 561-689 P618L limits assumed): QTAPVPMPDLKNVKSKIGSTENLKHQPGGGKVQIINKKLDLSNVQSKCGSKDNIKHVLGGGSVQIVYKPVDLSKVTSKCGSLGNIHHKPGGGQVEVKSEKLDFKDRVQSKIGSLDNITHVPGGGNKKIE
#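 Compound effects on tau fibrillization are measured by Alexa 594 fluorescence polarization (ex 555, em 632 nm). K18 P301L tau is used at 15 uM with 0.24 uM labeled tracer, and 20 uM heparin induces aggregation over 6 hr at 37 C.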
# Tau fibril ThT – qHTS for Inhibitors of Tau Fibril Formation, Thioflavin T Binding; recombinant tau K18 P301L (four-repeat tau fragment), heparin-induced fibrillization, ThT fluorescence; 2.1% of 270,000 active; Microtubule-associated protein tau (Homo sapiens), P10636; Potency, µM (doses to about 57.4 µM), without a hit: at the top dose activity, negative = inhibition, actives largely listed as inhibitors; further: potency means the concentration at half of the fitted maximal effect; nearly all actives have a fitted effect of over 55% in size
#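 In this qHTS, human K18 P301L tau is incubated with compound and heparin for 6 hr at 37 C, and Thioflavin T fluorescence then reports fibril load.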
# Numbers without * were called inactive; ? = inconclusive; . = no result given; [ ] = remark or other dose. Most compounds without a hit are left out; they make up all but 11% or so of the library. Unless noted, the call rests on the fitted dose curve; in most records, active means well fitted curve in the direction sought with a large enough effect; inconclusive means small, poorly fitted or top-dose-only effect, or another doubt; inactive means no such curve, though single readings can be large; an effect the other way counts as inactive or inconclusive. Unless noted, on the % scale 0 is the no-effect control and ±100 the full control effect.
SMILES,FBPA coupling cs,Tau fluor counter,Sfp PPTase inh,G9a block,Tau FP inhib,Tau fibril ThT
CC(=O)NC/C(C)=N\Nc1ccc([N+](=O)[O-])cc1,-2,-27%,-24%,?,-1%,16µM*
CC(NS(=O)(=O)c1ccc2c(c1)C(C)(C)C(=O)N2C)c1ccccc1 (centres undefined),1,.,6%,25%,.,.
C=Cc1c(C)c2cc3[nH]c(cc4nc(cc5nc(cc1[nH]2)C(C)=C5CCC(=O)O)C(CCC(=O)O)=C4C)c(C)c3C=C,-14,16µM*[quencher],0%,5%[59 µM],25µM*,16µM*
O=C(COc1ccccc1)NCCSCc1ccco1,2,-6%,-5%,-10%[59 µM],-3%,?
S=C(NCCC(c1ccccc1)c1ccccc1)Nc1ccccc1Cl,-3,?,21%,10%[12.7 µM],?,14%
O=C(CSCCO)Nc1cccc2ccccc12,-2,-9%,-21%,50µM*,10%,-14%
COc1cc(/C=N/n2c(C)nc3ccccc3c2=O)cc(OC)c1O,-3,.,-3%,13µM*,.,.
Cc1coc2c1c(C)cc1oc(=O)c(CC(=O)N[C@@H](CC(C)C)C(=O)O)c(C)c12,3,.,2%,50µM*,.,.
Cc1cccc(N2CCN(Cc3nnc(-c4cccc(Br)c4)o3)CC2)c1C,.,-23%,.,10%[59 µM],9%,?
CN1CCN(c2cc(N3CCc4ccccc4C3)c(F)cc2[N+](=O)[O-])CC1,2,-27%,-13%,45µM*,-1%,13µM*
CC1CCCN(CCOc2ccc3ccccc3c2Br)C1 (centres undefined),0,-5%,16µM*,?,2%,-8%
O=C(O)c1ccccc1N=Nc1c(O)[nH]c2ccc([N+](=O)[O-])cc12,4,.,-16%,25µM*,.,.
O=C(OCn1ncc(Cl)c(Cl)c1=O)c1cccc(C(F)(F)F)c1,6,-3%,13%,?,6%,3%
COc1cccc(C(=O)CSc2nnc(CNS(C)(=O)=O)n2-c2ccc(C)cc2)c1,0,-4%,-27%,18µM*,-3%,-17%
C=CCn1c(SCC(=O)NC2CCCC2)nnc1-c1ccccn1,.,.,21%,9%,.,.
O=C(NCC1CCCO1)c1ccc(/C=N/O)nc1 (centres undefined),1,-6%,?,28µM*,-1%,-11%
O=C(O)c1ccnc2c(O)cccc12,.,.,.,43%[12.7 µM],.,.
CCN(CC)c1ccc(C=C2C(=O)OC3(CCCCC3)OC2=O)cc1,-1,-3%,-25%,?,3%,-18%
COc1ccc(C(=O)CSc2nnc3n2CCCN3C(=O)Nc2ccccc2)cc1,-3,-18%,5%,-2%,-4%,-17%
CC12CN3CC(=O)N4CC5(C)CN(CC(C)(C4)C5=O)C(=O)CN(C1)CC(C)(C3)C2=O,2,-4%,7%,35µM*,-9%,-6%
Cc1nc2c(C(=O)N3CCOCC3)cnn2c(C)c1Cc1cccc(Cl)c1,1,-6%,10%,50µM*,4%,-7%
O=C(/C=C/c1ccccc1)c1ccc(O)cc1O,4,-25%,-13%,-24%[2.33 µM],?,?
CC(C)=NOCc1ccc(-c2cn([C@@H]3COC[C@H]3O)nn2)cc1,-3,-9%,14%,40µM*,-6%,-8%
CC(C)OCCCNC(=O)CN1C(=O)c2ccccc2Sc2ncccc21,.,5%,.,-5%[59 µM],8%,10%
CCN(CC#CCC1(O)c2ccccc2-c2ccccc21)CCO,3,1%,89µM*,-11%[0.0925 µM],-5%,-1%
SMILES,FBPA coupling cs,Tau fluor counter,Sfp PPTase inh,G9a block,Tau FP inhib,Tau fibril ThT
COC(=O)[C@@]1(Cc2ccc(F)cc2)[C@H]2c3cc(C(=O)N4CCCC4)n(Cc4ccc(C)o4)c3C[C@H]2CN1C(=O)c1ccccc1,-1,-12%,40µM*,.,-14%,?
COc1cccc(N=Nc2c(N)[nH]n3c(=O)cc(-c4ccccc4)nc23)c1,5,?,11%,-26%,9%,4µM*
COc1cccc(-c2nnc(NC(=O)C(C)C)o2)c1,0,-7%,13%,8.9µM*,?,-12%
O=C1CN(c2nc(-c3cccnc3)nc3scc(-c4ccccc4)c23)CCN1,0,-11%,-10%,40µM*,-2%,?
CCOC(=O)CN1C(=O)C(O)=C(C(C)=O)C1c1ccc(F)cc1 (centres undefined),2,0%,4%,35µM*,-5%,-4%
COc1cc(C2C(C(=O)c3ccco3)=C(O)C(=O)N2CCc2ccccc2)ccc1O (centres undefined),7,4%,5%,40µM*,8%,-7%
CC(=O)Nc1ccc(S(=O)(=O)/N=C2\C(=O)c3ccccc3C([O-])=C2n2cc[n+](-c3ccccn3)c2)cc1,-39*,14µM*[quencher],-7%,?,?,13µM*
CN(C)Cc1nc2ccccc2c(=O)n1Cc1nc(-c2cc3ccccc3o2)cs1,0,-15%,?,?,5%,-12%
CCOC(=O)c1c(NC(=O)CN(C)C)sc(C(=O)N(CC)CC)c1C,0,-2%,-29%,41%[0.501 µM],-4%,-2%
CCCCC(=O)NC(=S)NNC(=O)c1ccc(OC)cc1,1,-6%,1%,3%[12.7 µM],-4%,-10%
c1coc(CSSCc2ccco2)c1,.,.,.,20%[2.33 µM],.,.
Cc1ccc(S(=O)(=O)N2CCN(Cc3ccccn3)CC2)cc1,2,-5%,50µM*,3.5µM*,-3%,-11%
CCOC(=O)NC(NC(=S)Nc1ccc(OC)cc1)C(Cl)(Cl)Cl (centres undefined),2,-17%,12%,6.3µM*,-5%,-4%
N#CC(C#N)=C(Nc1ccccc1)c1ccccc1,5,-4%,-11%,2%,-7%,-1%
COc1ccc(/C=C/C(=O)C2C(=O)C=C(C)OC2=O)cc1O (centres undefined),-10,?,5%,-23%[59 µM],-2%,25µM*
